Screens: PubChem, Broad Institute
A selection follows.
aSyn UTR act: Activators via SNCA 5'UTR binding, MLPCN; alpha-synuclein 5'UTR reporter, activators screen; activity score, % (tested at 7.5 µM), hits read low; 7.1% of 300,000 active; AID 1814; in the data active = activity score below about -60%
Each line names hits and unclear results; the compound was inactive in the other large screens.

c1cnc(SCCOc2cccc3ccccc23)nc1	aSyn UTR act -186.2
O=Cc1c(-c2ccc(Cl)cc2)oc2ccc(O)cc12	aSyn UTR act -118
COc1cc2ccccc2cc1C(=O)Nc1ccc(Br)cn1	aSyn UTR act -175.1
COc1ccc(OC)c(-c2cc(C(=O)Nc3c(C)nn(Cc4ccccc4Cl)c3C)no2)c1	none
Clc1ccc(-c2cn3cccnc3n2)cc1Cl	aSyn UTR act -193
CN(C)c1ccc(NC(=O)CCCc2ccccc2)cc1	aSyn UTR act -120
O=C(Nc1ccc2c(c1)OCO2)c1c(Cl)nc2sccn12	aSyn UTR act -205
O=C(Nc1ccc2c(c1)OCCO2)c1cccc(Cl)c1Cl	aSyn UTR act -140
N#C/C(=C\c1c(N2CCN(c3ccccc3)CC2)nc2ccccn2c1=O)C(N)=O	aSyn UTR act -71
CC(C)(C)C(=O)/C(=C\c1cccc([N+](=O)[O-])c1)n1cncn1	aSyn UTR act -129
Cc1ccc(-c2csc(NC(=O)C3=COCCO3)n2)cc1	aSyn UTR act -169
Nc1nc(NCCOCCO)nc(NC2CCCCC2)c1[N+](=O)[O-]	none
CC(=O)c1cnc(-c2ccccc2Cl)s1	aSyn UTR act -82
CN1CCc2c(sc(/N=C/c3c[nH]c4ccccc34)c2C#N)C1	aSyn UTR act -68
CCc1ccc(Nc2nnc(SCC(=O)Nc3cccnc3Cl)s2)cc1	aSyn UTR act -64
Cc1cc(Nc2ccc(Cl)cc2)nc(N)n1	aSyn UTR act -110.7
Cc1ccc(N2C(=O)c3ccc(N)cc3C2=O)cc1	aSyn UTR act -181.8
O=C(O)c1ccc(N/N=C/c2cccc3cccnc23)cc1	aSyn UTR act -89
Cc1ccnc(N2CCN(C(=O)CSc3nc4ccccc4nc3N3CCC(C)CC3)CC2)c1	aSyn UTR act -79.9
Cc1cc(C)c2[nH]c(C(=O)Nc3ccc4c(c3)OCO4)cc2c1	aSyn UTR act -66
Cc1cnc(NCCc2ccccc2)s1	aSyn UTR act -63
COc1ccccc1/C=N\N=C(\N)c1ccccn1	aSyn UTR act -175
Cc1cc2ccccc2n1CCNC(=O)c1ccc(Br)o1	aSyn UTR act -77.6
Cc1scc(C(=O)N/N=C/c2ccsc2)c1C	aSyn UTR act -162
O=C(Nc1nnc(SCc2ccccc2)s1)C1=COCCO1	aSyn UTR act -71.7
Cc1c(C(=O)NCc2ccco2)sc2nc(-c3ccccc3)cn12	aSyn UTR act -83.0
C#CCSc1nnc(-c2ccc(O)cc2)o1	aSyn UTR act -138
CCCn1nnc(NC(=O)c2ccc(-c3ccccc3)cc2)n1	aSyn UTR act -217.6
CCC(=O)Nc1ccc(NC(=O)c2ccccn2)cn1	aSyn UTR act -88
Cc1ccc(SCn2nnc3ccccc3c2=O)c(C)c1	aSyn UTR act -147
CCOC(=O)c1c(C)[nH]c(C(=O)OCCOc2ccccc2C)c1C	aSyn UTR act -132.3
CN(C)c1ccc2c(c1)OC(N)=C(C#N)C2c1cccc(F)c1 (configuration not stated)	none
CC(=O)c1ccc(NC(=S)NCCc2ccc(S(N)(=O)=O)cc2)cc1	aSyn UTR act -79.6
Cc1[nH]n(-c2ccccc2)c(=O)c1/C=C1/C=c2ccccc2=N1	aSyn UTR act -69
CC(=O)c1ccc(NC(=S)NCCc2cccc(Cl)c2)cc1	aSyn UTR act -178.7
CSc1ccc(C2NC(=O)c3ccccc3N2)cc1 (configuration not stated)	aSyn UTR act -126
Cc1cccc(-c2nc(N)nc(N)n2)c1	aSyn UTR act -74
CCc1nnc(NC(=S)Nc2ccccc2)s1	aSyn UTR act -123.5
Cc1cccc(C(=O)O/N=C/c2c(N3CCOCC3)n(C)c3ccccc23)c1	none
CCCCC(=O)NC(c1ccc(N(C)C)cc1)c1ccc2cccnc2c1O (configuration not stated)	none
Cn1ccnc1CN1CCCCC1C(=O)Nc1ccc(Oc2cccnc2)cc1 (configuration not stated)	aSyn UTR act -76.9
CC(C)c1ccc(N2C(=O)[C@@H]3Cc4ccccc4CN3C2=O)cc1	aSyn UTR act -118
Cc1nc(Nc2ccccc2)sc1C(=O)c1ccc(F)cc1	aSyn UTR act -94.1
CC(=O)Oc1ccc(C)cc1-n1nc2ccccc2n1	aSyn UTR act -211.9
COc1ccccc1C(=O)Nc1ccc2ccccc2c1	aSyn UTR act -88
Cn1c(-c2ccc(C=O)s2)nc2ccccc21	aSyn UTR act -122.6
Cc1sc(NC(=O)c2ccc(F)cc2)c(CN2CCCCCC2)c1C	aSyn UTR act -174.2
Cc1ccc(/C=N/c2sc3c(c2C(N)=O)CCCC3)o1	aSyn UTR act -114
Cc1cc(N/N=C/c2ccc([N+](=O)[O-])o2)nc2ccccc12	aSyn UTR act -133.2
O=C(NCCc1ccccc1)c1ccc2c(c1)OCCCO2	none
COc1ccc(-c2cn3ccccc3n2)cc1OC	aSyn UTR act -171.4
COc1ccccc1NC(=O)N1CCC(c2nc3cc(C)c(C)cc3[nH]2)CC1	none
